The values that follow come from PubChem BioAssay (EPA / NIEHS).

Results filed as inconclusive are left out. Activity calls are given as the source filed them. The calls were made as follows, unless noted: active = hit-call score of the fitted dose curve at least 0.9, where 1 is the maximum; inactive = score below 0.9.

Assay [1] is described as follows: ATG_NFI_CIS: Attagene CIS-FACTORIAL HepG2 Assay for human Nuclear Factor I (NFI) (AID 2282989). As to conditions: HepG2 cis-regulatory reporter, NFI response element transcription; actives raise or lower the signal. The method, boiled down: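 Transfected HepG2 liver cells, exposed 24 h, supplied total RNA for oligo(dT) reverse transcription and reporter-specific PCR. Labelled, HpaI-cut fragments were sized by capillary electrophoresis; DMSO set the baseline for bidirectional fitting.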

Assay [2] deals with Myc proto-oncogene protein (Homo sapiens) (UniProt P01106). The assay is described as follows: ATG_Myc_CIS: Attagene CIS-FACTORIAL HepG2 Assay for human Myelocytomatosis (Myc) Proto-Oncogene Transcription Factor (AID 2282990). The note with it: HepG2, Attagene cis-reporter transcription factor activity; actives raise or lower the signal. The method, boiled down: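 DMSO-normalised, bidirectionally fitted reporter mRNA signal. HepG2 cells transfected with cis reporter constructs, treated 24 h; transcripts detected by RT-PCR, 6-FAM primer extension and CE.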
Sequence of Myc proto-oncogene protein (Homo sapiens) (P01106 whole entry, looked up): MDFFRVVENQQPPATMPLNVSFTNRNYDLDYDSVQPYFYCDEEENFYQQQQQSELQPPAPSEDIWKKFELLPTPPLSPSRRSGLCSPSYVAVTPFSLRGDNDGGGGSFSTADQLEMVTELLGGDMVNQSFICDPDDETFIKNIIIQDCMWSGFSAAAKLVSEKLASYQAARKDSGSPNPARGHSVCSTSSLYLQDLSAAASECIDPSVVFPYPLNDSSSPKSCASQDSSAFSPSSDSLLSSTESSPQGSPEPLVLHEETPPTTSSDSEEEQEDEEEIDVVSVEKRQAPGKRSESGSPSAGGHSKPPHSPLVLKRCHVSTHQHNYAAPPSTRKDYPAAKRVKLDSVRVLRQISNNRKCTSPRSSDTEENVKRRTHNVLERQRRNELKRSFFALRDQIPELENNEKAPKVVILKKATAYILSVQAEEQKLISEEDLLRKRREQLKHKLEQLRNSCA

A short description of assay [3]: ATG_NRF2_ARE_CIS: Attagene CIS-FACTORIAL HepG2 Assay for human Nuclear Factor Erythroid 2 Related Factor 2 (NFR2) response to Antioxidant Response Elements (ARE) (AID 2282992).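 As to AC50: reporter mRNA level measured by RT-PCR and capillary electrophoresis fluorescence.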 As to conditions: HepG2 Attagene ARE/NRF2 reporter, transcription factor activity; actives raise or lower the signal. The method, boiled down:
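Cis-factorial assay: transfected HepG2 reporter library, 24 h dosing, mRNA readout via RT-PCR/CE; DMSO-referenced bidirectional analysis.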

The nature of assay [4]: ATG_Oct_MLP_CIS: Attagene CIS-FACTORIAL HepG2 Assay for human Octamer-Binding Transcription Factor (Oct) (AID 2282993). As to conditions: HepG2 Attagene cis-factorial Oct reporter, mRNA; actives raise or lower the signal. The method, boiled down:
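Using HepG2 cells bearing transfected cis-reporter constructs, mRNA induction was read after 24 h by fluorescent RT-PCR and capillary electrophoresis, with DMSO defining baseline for gain- or loss-of-signal fits.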

Assay [5] deals with Cellular tumor antigen p53 (Homo sapiens) (UniProt P04637). The assay is described as follows: ATG_p53_CIS: Attagene CIS-FACTORIAL HepG2 Assay for human p53 Transcription Factor (AID 2282994). The note with it: HepG2 p53 cis-element reporter, Attagene mRNA; actives raise or lower the signal. The method, boiled down: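 Using HepG2 hepatoma cells carrying cis-acting multiplexed reporters, mRNA induction is detected after a 24 h exposure. Gain- and loss-of-signal responses are fitted relative to DMSO-treated cells.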
Sequence of Cellular tumor antigen p53 (Homo sapiens) (P04637 whole entry, looked up): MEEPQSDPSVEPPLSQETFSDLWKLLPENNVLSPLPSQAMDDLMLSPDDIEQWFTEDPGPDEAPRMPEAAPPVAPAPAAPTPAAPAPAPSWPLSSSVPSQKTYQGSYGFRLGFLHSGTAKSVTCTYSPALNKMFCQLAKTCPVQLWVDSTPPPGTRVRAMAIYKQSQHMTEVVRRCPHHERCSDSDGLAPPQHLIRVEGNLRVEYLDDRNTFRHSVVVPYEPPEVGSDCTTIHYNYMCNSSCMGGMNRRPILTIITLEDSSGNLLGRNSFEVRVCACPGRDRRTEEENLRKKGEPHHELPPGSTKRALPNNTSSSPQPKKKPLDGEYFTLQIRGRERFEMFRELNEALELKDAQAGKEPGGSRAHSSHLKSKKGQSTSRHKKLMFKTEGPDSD

For assay [6], the target named is human Peroxisome Proliferator-activated Receptor alpha (PPARa), PPARA (gene 5465) (UniProt Q07869). The assay is described as follows: ATG_PPARa_TRANS: Attagene TRANS-FACTORIAL HepG2 Assay for human Peroxisome Proliferator-activated Receptor alpha (PPARa) (AID 2283001; active = hit-call score of the fitted dose curve at least 0.9, where 1 is the maximum;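 as to AC50: potency for gain of reporter signal over DMSO so agonist or activator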). The method, boiled down: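 Gain-of-signal endpoint: reporter mRNA induction relative to DMSO, detected by fluorescent RT-PCR and capillary electrophoresis. HepG2 cells transiently carried GAL4-UAS-driven reporter units plus NR-Gal4 fusion; exposure lasted 24 h.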
Sequence of human Peroxisome Proliferator-activated Receptor alpha (PPARa), PPARA (gene 5465) (Q07869 whole entry, looked up, the tested form may be a part): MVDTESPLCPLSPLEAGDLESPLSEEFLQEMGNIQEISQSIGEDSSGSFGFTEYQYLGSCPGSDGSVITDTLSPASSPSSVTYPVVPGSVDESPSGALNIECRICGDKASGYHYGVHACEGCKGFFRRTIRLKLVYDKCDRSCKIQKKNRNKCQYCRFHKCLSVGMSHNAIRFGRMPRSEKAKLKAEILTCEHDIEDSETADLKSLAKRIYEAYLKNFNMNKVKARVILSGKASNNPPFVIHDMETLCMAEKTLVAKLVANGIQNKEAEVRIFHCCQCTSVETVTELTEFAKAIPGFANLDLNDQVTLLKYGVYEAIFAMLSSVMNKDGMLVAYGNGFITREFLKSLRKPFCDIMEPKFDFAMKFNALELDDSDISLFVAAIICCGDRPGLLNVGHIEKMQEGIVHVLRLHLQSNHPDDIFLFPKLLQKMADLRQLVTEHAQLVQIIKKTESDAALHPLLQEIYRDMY

Assay [7] deals with human Peroxisome Proliferator-activated Receptor delta (PPARd), PPARD (gene 5467) (UniProt Q03181). The assay is described as follows: ATG_PPARd_TRANS: Attagene TRANS-FACTORIAL HepG2 Assay for human Peroxisome Proliferator-activated Receptor delta (PPARd) (AID 2283002; active = hit-call score of the fitted dose curve at least 0.9, where 1 is the maximum). The method, boiled down: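 Measured quantity: GAL4-UAS reporter transcript induction in HepG2 after 24 h chemical dosing, with NR-Gal4 chimeras supplied by transient transfection. Detection by RT-PCR and capillary electrophoresis; upward fit against DMSO.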
Sequence of human Peroxisome Proliferator-activated Receptor delta (PPARd), PPARD (gene 5467) (Q03181 whole entry, looked up, the tested form may be a part): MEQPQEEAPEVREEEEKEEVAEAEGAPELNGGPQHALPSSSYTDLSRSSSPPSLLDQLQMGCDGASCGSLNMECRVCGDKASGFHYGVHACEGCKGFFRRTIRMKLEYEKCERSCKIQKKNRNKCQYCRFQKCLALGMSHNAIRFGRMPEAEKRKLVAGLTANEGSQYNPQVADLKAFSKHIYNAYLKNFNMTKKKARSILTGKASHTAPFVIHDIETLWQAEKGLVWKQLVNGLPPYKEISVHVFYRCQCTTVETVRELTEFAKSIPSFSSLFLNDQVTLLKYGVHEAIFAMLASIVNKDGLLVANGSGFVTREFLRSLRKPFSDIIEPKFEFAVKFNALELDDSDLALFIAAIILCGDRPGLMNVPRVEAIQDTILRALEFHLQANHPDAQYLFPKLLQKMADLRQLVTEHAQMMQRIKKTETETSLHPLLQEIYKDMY

Assay [8] concerns the target Peroxisome proliferator-activated receptor gamma (Homo sapiens) (UniProt P37231). The assay is described as follows: ATG_PPARg_TRANS: Attagene TRANS-FACTORIAL HepG2 Assay for human Peroxisome Proliferator-activated Receptor-gamma (PPARg) (AID 2283007; active = hit-call score of the fitted dose curve at least 0.9, where 1 is the maximum). The method, boiled down:
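Multiplexed reporter transcription units in HepG2, 24 h dosing, reporter transcripts quantified by fluorescent RT-PCR and capillary electrophoresis. Increase over DMSO scored.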

For assay [9], the target named is Nuclear receptor subfamily 1 group I member 2 (Homo sapiens) (UniProt O75469). In words: ATG_PXR_TRANS: Attagene TRANS-FACTORIAL HepG2 Assay for human Pregnane X Receptor (PXR) (AID 2283008; active = hit-call score of the fitted dose curve at least 0.9, where 1 is the maximum). The method, boiled down:
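Fluorescence intensity of FAM-labelled, HpaI-digested reporter amplicons, separated by capillary electrophoresis, quantifies induction. HepG2 cells with PXR-Gal4 trans-reporter system were exposed 24 h; DMSO defines baseline.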

Assay [10] deals with human RAR-related Orphan Receptor beta (RORb), RORB (gene 6096) (UniProt Q92753). In words: ATG_RORb_TRANS: Attagene TRANS-FACTORIAL HepG2 Assay for human RAR-related Orphan Receptor beta (RORb) (AID 2283010; active = hit-call score of the fitted dose curve at least 0.9, where 1 is the maximum). The method, boiled down:
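Readout is reporter-gene mRNA induction, detected as fluorescence after RT-PCR and capillary electrophoresis, fitted for gain of signal against DMSO controls. Transiently transfected HepG2 liver cells carrying GAL4-UAS reporter constructs were treated for 24 hours.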

Assay [11] deals with human Retinoic Acid Receptor gamma (RARg), RARG (gene 5916) (UniProt P13631). The assay is described as follows: ATG_RARg_TRANS: Attagene TRANS-FACTORIAL HepG2 Assay for human Retinoic Acid Receptor gamma (RARg) (AID 2283009; active = hit-call score of the fitted dose curve at least 0.9, where 1 is the maximum). The method, boiled down:
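Transient transfection of HepG2 with multi-reporter constructs, then 24 h chemical treatment. Total RNA isolated, reverse-transcribed, PCR-amplified, fluorescently labelled and resolved by capillary electrophoresis; activity scored as mRNA induction versus DMSO.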

The nature of assay [12]: ATG_NF_kB_CIS: Attagene CIS-FACTORIAL HepG2 Assay for human Nuclear Factor Kappa B (NF-kB) (AID 2282991). As to conditions: HepG2 Attagene cis-factorial NF-kB reporter mRNA; actives raise or lower the signal. The method, boiled down: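 HepG2, transient multi-reporter transfection, cis promoter elements (endogenous TFs). 24 h exposure. Total RNA → RT → PCR → 6-FAM label → HpaI → CE. Gain/loss vs DMSO.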

The target of assay [13] is human Retinoic Acid Receptor beta (RARb), RARB (gene 5915) (UniProt P10826). The assay is described as follows: ATG_RARb_TRANS: Attagene TRANS-FACTORIAL HepG2 Assay for human Retinoic Acid Receptor beta (AID 2283004; active = hit-call score of the fitted dose curve at least 0.9, where 1 is the maximum). The method, boiled down:
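Readout is reporter mRNA induction: RNA reverse-transcribed, PCR-amplified, FAM-labelled, HpaI-cut and resolved by capillary electrophoresis. Transiently transfected HepG2 cells carrying exogenous NR–Gal4 chimeras were dosed for 24 h; activity fitted upward relative to DMSO.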

The target in assay [14] is Retinoic acid receptor alpha (Homo sapiens) (UniProt P10276). In words: ATG_RARa_TRANS: Attagene TRANS-FACTORIAL HepG2 Assay for human Retinoic Acid Receptor alpha (RARa) (AID 2283005; active = hit-call score of the fitted dose curve at least 0.9, where 1 is the maximum). The method, boiled down:
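HepG2 cells transiently transfected with multiple reporter units expressing chimeric RARα-GAL4 fusion, with GAL4-UAS-driven reporters. After 24 h compound exposure, reporter mRNA induction quantified by RT-PCR and capillary electrophoresis with fluorescent labeling; gain-of-signal fitted relative to DMSO control.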

The nature of assay [15]: BSK_3C_TissueFactor: BioMAP Diversity Plus: 3C Assay for Tissue Factor Biomarker Activity (AID 2282997). The note with it: BioMAP 3C HUVEC, tissue factor biomarker readout; actives raise or lower the signal. The method, boiled down:
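Human vascular primary cells (umbilical vein endothelium) received test chemical; Tissue Factor was determined by ELISA at 24 h, and both gain and loss of signal versus DMSO were fitted.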

Assay [16] in a line: BSK_3C_uPAR: BioMAP Diversity Plus: 3C Assay for Urokinase-type plasminogen activator receptor (uPAR) Biomarker Activity (AID 2282998). The note with it: BioMAP 3C HUVEC, uPAR biomarker ELISA; actives raise or lower the signal. The method, boiled down: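 In this endothelial cell-based assay, human umbilical vein primary cells were treated with chemicals and harvested at 24 h. uPAR was quantified using ELISA, with gains or losses fitted relative to DMSO controls.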
For orientation: In an ELISA, binding on a coated surface is turned into a signal by an enzyme label.

The nature of assay [17]: BSK_4H_Eotaxin3: BioMAP Diversity Plus: 4H Assay for Eotaxin 3 Biomarker Activity (AID 2283000).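 Also: CCL26 protein level quantified by ELISA in parallel with SRB cytotoxicity check.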 As to conditions: primary human endothelial cells (HUVEC); actives raise or lower the signal. The method, boiled down:
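Readout is Eotaxin-3 (CCL26) level by ELISA in primary human umbilical vein endothelial cells harvested 24 h after chemical exposure; activity fitted in both directions against DMSO control.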

Read-out in assay [18]: Intercellular Adhesion Molecule 1 (ICAM1), ICAM1 (gene 3383)
The assay is described as follows: BSK_3C_ICAM1: BioMAP Diversity Plus: 3C Assay for Intercellular Adhesion Molecule 1 (ICAM1) Biomarker Activity (AID 2283003). The note with it: primary human endothelial cells (HUVEC); actives raise or lower the signal. The method, boiled down:
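ICAM-1 levels measured by ELISA after HUVEC cultures in the 3C system had been dosed for 24 h. Gain or loss of signal relative to DMSO was fitted in both directions.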

Assay [19] is described as follows: BSK_3C_Proliferation: Cell Proliferation Assessment in the BioMAP Diversity Plus: 3C Assay (AID 2283006). As to conditions: primary human endothelial cells (HUVEC). The method, boiled down:
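Read-out is total protein by SRB absorbance at 560 nm, taken as a proxy for relative cell number. Primary human umbilical vein endothelium cultured below confluence was dosed for 48 h, TCA-fixed and SRB-stained; curves were fitted bidirectionally versus DMSO.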

Sequence of Nuclear receptor subfamily 1 group I member 2 (Homo sapiens) (O75469 whole entry, looked up, the tested form may be a part): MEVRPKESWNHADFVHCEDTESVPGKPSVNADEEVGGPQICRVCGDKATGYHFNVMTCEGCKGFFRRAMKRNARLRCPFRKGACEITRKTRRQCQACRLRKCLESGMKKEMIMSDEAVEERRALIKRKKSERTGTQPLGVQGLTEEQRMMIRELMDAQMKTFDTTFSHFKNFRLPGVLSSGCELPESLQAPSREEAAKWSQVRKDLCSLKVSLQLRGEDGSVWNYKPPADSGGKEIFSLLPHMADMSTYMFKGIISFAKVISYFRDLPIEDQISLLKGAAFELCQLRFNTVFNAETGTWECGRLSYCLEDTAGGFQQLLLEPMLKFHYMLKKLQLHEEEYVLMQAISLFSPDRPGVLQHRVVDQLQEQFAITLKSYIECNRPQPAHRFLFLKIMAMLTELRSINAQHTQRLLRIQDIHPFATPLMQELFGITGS
Sequence of Peroxisome proliferator-activated receptor gamma (Homo sapiens) (P37231 whole entry, looked up): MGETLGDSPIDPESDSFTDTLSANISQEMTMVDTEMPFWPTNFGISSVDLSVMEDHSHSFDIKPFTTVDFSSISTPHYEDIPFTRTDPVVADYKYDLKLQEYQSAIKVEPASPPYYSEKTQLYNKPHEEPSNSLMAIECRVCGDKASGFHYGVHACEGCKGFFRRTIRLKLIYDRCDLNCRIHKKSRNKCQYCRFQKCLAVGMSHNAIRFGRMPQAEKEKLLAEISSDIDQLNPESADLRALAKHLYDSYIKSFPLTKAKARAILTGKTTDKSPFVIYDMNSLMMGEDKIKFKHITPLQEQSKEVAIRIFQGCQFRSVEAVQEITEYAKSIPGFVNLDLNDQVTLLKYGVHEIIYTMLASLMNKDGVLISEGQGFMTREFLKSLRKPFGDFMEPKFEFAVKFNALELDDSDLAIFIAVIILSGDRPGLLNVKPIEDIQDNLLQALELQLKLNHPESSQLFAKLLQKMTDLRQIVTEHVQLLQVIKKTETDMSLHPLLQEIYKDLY
Sequence of human RAR-related Orphan Receptor beta (RORb), RORB (gene 6096) (Q92753 whole entry, looked up, the tested form may be a part): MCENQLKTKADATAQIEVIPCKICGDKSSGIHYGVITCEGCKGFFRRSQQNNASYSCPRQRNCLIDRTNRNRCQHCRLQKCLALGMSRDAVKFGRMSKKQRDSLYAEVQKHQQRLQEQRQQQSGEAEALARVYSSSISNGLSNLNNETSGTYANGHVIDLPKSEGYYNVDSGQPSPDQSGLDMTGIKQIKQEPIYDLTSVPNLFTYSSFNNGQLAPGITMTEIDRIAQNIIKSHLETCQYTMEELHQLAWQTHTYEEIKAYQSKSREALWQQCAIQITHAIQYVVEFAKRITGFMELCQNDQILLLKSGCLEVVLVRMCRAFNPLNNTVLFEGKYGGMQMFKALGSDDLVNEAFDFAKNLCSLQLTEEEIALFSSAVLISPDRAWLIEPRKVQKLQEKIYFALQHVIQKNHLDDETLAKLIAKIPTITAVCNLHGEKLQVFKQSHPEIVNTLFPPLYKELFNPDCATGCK
Sequence of human Retinoic Acid Receptor gamma (RARg), RARG (gene 5916) (P13631 whole entry, looked up): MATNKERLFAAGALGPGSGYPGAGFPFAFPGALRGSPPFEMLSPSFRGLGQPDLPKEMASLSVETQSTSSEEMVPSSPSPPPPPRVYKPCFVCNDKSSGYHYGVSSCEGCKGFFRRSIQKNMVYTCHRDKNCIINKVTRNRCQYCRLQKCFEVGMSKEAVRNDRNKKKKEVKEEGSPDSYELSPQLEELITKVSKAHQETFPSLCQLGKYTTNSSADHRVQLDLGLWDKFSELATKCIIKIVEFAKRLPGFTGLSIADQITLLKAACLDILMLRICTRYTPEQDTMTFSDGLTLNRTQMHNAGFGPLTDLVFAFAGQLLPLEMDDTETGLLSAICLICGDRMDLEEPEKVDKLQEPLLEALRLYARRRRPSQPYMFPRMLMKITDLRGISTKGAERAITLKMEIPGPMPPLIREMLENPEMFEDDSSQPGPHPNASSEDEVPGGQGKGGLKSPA
Sequence of human Retinoic Acid Receptor beta (RARb), RARB (gene 5915) (P10826 whole entry, looked up, the tested form may be a part): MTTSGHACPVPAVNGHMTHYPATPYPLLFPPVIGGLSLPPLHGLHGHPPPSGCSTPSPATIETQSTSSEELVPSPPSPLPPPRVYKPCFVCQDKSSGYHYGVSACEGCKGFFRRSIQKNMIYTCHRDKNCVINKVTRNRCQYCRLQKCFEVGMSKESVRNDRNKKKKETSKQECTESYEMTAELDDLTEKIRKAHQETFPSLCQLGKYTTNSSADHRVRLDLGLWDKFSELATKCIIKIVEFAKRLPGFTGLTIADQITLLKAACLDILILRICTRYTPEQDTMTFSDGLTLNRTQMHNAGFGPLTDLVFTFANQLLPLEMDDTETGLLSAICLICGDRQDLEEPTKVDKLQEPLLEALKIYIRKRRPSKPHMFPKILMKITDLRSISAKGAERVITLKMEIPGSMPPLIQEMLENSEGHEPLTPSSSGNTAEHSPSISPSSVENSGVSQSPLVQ
Sequence of Retinoic acid receptor alpha (Homo sapiens) (P10276 whole entry, looked up, the tested form may be a part): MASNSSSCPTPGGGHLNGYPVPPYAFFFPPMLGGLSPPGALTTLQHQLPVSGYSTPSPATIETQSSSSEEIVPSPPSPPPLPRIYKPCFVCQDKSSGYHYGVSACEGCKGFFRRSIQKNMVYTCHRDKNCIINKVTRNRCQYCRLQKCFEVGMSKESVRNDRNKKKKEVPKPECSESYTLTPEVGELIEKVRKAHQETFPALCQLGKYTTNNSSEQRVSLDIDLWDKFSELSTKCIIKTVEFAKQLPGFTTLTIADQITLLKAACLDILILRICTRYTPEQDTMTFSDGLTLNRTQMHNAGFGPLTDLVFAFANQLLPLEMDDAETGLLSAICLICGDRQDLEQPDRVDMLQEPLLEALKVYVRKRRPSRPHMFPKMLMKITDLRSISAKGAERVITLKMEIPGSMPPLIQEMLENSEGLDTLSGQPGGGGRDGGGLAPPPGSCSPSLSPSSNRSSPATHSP

For `O=CC(F)(F)C(F)(F)C(F)(F)C(F)F`, the molecule was called inactive in [1], in [2], in assay [3], in assay [4], in assay [5] and in assay [6]. Moreover, the molecule was classed as inactive in [7], in assay [8], in [9] and in assay [10].

Consider `CCOC=C(C(=O)OCC)C(=O)OCC`, for which the molecule was called inactive in [1], in assay [2], in assay [3], in assay [4], in [5] and in [6]. Further, the call in assay [7], in [8], in assay [9] and in assay [11] was inactive.

Consider `O=C(C=C(O)C(F)(F)F)C(F)(F)F`, for which the call in [1], in [2], in assay [12], in [4], in [8] and in assay [9] was inactive. Also, in [11], the call was inactive.

Regarding `NC(C(F)(F)F)C(F)(F)F`, the result in assay [1], in [2], in [12], in assay [4], in assay [6] and in assay [9] was inactive. In addition, the call in [11] was inactive.

In the case of `NNC(=O)CCCCC(=O)NN`, the call in assay [1], in assay [2], in assay [3], in assay [4], in assay [6] and in assay [7] was inactive. Besides, the molecule was classed as inactive in assay [9], in assay [11] and in assay [10].

As for `Brc1cc(Br)c(Oc2c(Br)cc(Br)c(Br)c2Br)cc1Br`, the molecule was classed as inactive in assay [1], in [2], in [3], in [4], in [5] and in assay [6]. Moreover, the molecule was called inactive in assay [7], in [13], in [8] and in assay [9].

In the case of `O=C(F)C(F)(F)C(F)(F)C(F)(F)C(=O)F`, the outcome in assay [1], in [2], in assay [3], in assay [4], in assay [5] and in assay [6] was inactive. Moreover, the call in assay [14] and in assay [9] was inactive.

In the case of `O=C1Cc2ccccc2N1c1c(Cl)cccc1Cl`, the call in assay [1], in assay [2], in [12], in assay [4], in [7] and in [8] was inactive. Also, the concentration at half-maximal activity (AC50) in assay [9] was 517 nM (active).

On to `O=C(Nc1ccc(Cl)c(Cl)c1)c1cc(Cl)cc(Cl)c1O`, for which the call in assay [1], in assay [2], in [7], in assay [11] and in assay [10] was inactive. In addition, the AC50 in [3] was 522 nM (active); in [4] it was 1110 nM (active); in assay [5], 10900 nM (active); in [6], 4320 nM (active); in [8], 4330 nM (active); in [9] it was 2740 nM (active).

On to `CCCCC(CC)C(=O)O` (configuration not stated), for which the molecule was classed as inactive in assay [1], in [2], in assay [3], in assay [4], in [15] and in [16]. The result in assay [17], in [6], in assay [7], in assay [18], in assay [19] and in [8] was inactive. The molecule was called inactive in assay [9].

Broadly, the AC50 is the concentration giving half of the maximal activity seen.
